Hit rate of the full screen: of about 68,000 compounds, about 2,700 (4%) showed an effect of 50% or more. The sample holds strong results, similar compounds and a random draw of the others, so the mix is not that of the screen.

For the test, the system named is Plasmodium berghei. Briefly: Screen against P. berghei liver stage (PbLuc), transformed with Luciferase, at 2uM. It counts as functional, HepG2. The following applies: tested at 2 uM.
Take `COCCc1noc(CN(C)C2CCCN(c3cccnn3)C2)n1` (stereo not drawn): the INHIBITION was 1.07%.
Consider `NC(=O)COc1ccc(CNCc2ccc(F)c(F)c2)cc1`, for which the INHIBITION was -52.95%.
For `Cc1cn(CC(=O)NC2CCC3(CC2)OCCO3)c2ccccc12`, the INHIBITION came to 70.17%.
With `CCC(CO)NC(=O)c1cc(COc2ccc(OC)cc2Cl)[nH]n1` (stereo not drawn) the figure was 45.82%.
With `Cc1ccc(NC2CCCN(C3Cc4ccccc4C3)C2)nn1` (stereo not drawn) the figure was 3.91%.
Turning to `CC1=Nc2c(c(=O)[nH]n2C(C)C)C(c2cccs2)S1` (stereo not drawn), the INHIBITION amounted to 63.91%.
As for `COc1c(C2CCCN2Cc2noc(C(C)C)n2)c(C)nn1C` (stereo not drawn), the INHIBITION was found to be 59.93%.
For the molecule `NC(=O)C1CCN(C(=O)c2cccn2Cc2cccs2)CC1`, the INHIBITION amounted to 3.97%.
`COc1ncccc1CN1C[C@@H]2OCCN(CCN(C)C)[C@@H]2C1`: the INHIBITION was 22.18%.
Consider `O=C(Cc1ccccc1)N1CCC(c2nnc(-c3ccccn3)o2)CC1`, for which the INHIBITION is reported as 11.53%.
Turning to `COCCC(=O)N1CC[C@H]2O[C@@H](C)C[C@H]2C1`, the INHIBITION is 26.31%.
For the molecule `Cc1cc(C)c(CNC(=O)N2CCN(c3ccccn3)CC2)c(=O)[nH]1`, the INHIBITION came out at 7.64%.
In the case of `O=C(c1cccc(F)c1)N1CCC2(CC1)CN(c1ccccn1)CCO2`, the INHIBITION is listed as -29.13%.
`CC(=O)N1N=C(c2ccccc2)OC1C(=O)NCCc1ccc(C)cc1` (stereo not drawn): the INHIBITION is recorded as 34.18%.
Turning to `c1cnc(-c2nn3c(CN4CCCCC4)nnc3s2)cn1`, the INHIBITION stood at 7.91%.
With `Cc1csc(C(=O)NCCN2CCC(c3cccs3)CC2)c1` the figure was 18.23%.
With `CCN(CC1CCOC1)C(=O)c1cccnc1N1CCOCC1` (stereo not drawn) the figure was 53.03%; with `Cc1cc(NCc2ccccc2CN2CCCCC2)n2ncnc2n1`, -1.87%; with `COC(=O)C(c1cc(F)ccc1F)N(C)C(=O)c1ccnc(C)n1` (stereo not drawn), -12.91%.
Turning to `CS(=O)(=O)Cc1nc(CN2CCOc3ccccc3C2)cs1`, the INHIBITION is 33.9%.
With `Cn1c(N2CCOCC2)nc2cc(C(=O)N3CCC(O)(CO)C3)ccc21` (stereo not drawn), the INHIBITION worked out at -2.63%.
In the case of `COCCCNC(=O)C1CCN(CC2(O)CCC(C)CC2)CC1` (stereo not drawn), the INHIBITION was determined as 54.69%.
`O=C(NCCNc1cnccn1)c1scnc1Cl`: the INHIBITION came out at -6.71%.
Turning to `Cc1n[nH]c(C)c1NC(=O)CN1CCCC1c1noc(C(C)C)n1` (stereo not drawn), the INHIBITION was 15.28%.
For `CCS(=O)(=O)N1CCC(c2nnc(C(F)(F)F)o2)CC1`, the INHIBITION is reported as 14.97%.
With `Cn1ccnc1CC1CCCN(Cc2noc(C3CC3)n2)C1` (stereo not drawn) the figure was 11.24%.
For the molecule `COc1cccc(C2c3c(n[nH]c3C)N=C3COC(=O)C32)c1O` (stereo not drawn), the INHIBITION turned out to be 63.46%.
For the molecule `Cc1nccn1C1CCCN(C(=O)c2cccc(S(C)(=O)=O)c2)C1` (stereo not drawn), the INHIBITION was found to be 5.72%.
`CC(C)(C)C(=O)NCCC(=O)NS(=O)(=O)c1ccc2c(c1)OCCO2`: the INHIBITION came to 73.37%.
Consider `COc1cc(N2CCC3(CC2)CC(N2CCOCC2)CO3)ncn1` (stereo not drawn), for which the INHIBITION was 34.24%.
Turning to `CCn1nc(C)cc1S(=O)(=O)N1CCC2(CCCN(C(C)C)C2=O)C1` (stereo not drawn), the INHIBITION worked out at 55.36%.
As to `Cc1ccccc1C(=O)NC1CCN(c2cnn(C)c2)C1=O` (stereo not drawn), the INHIBITION was 52.08%.
As for `CC1CCN(CC(O)CNc2ccccn2)CC1` (stereo not drawn), the INHIBITION is listed as 39.95%.
Turning to `Cc1nccc(CNC(=O)N2CCN(Cc3ccccc3)C[C@H]2C)n1`, the INHIBITION came to 58.93%.
Consider `CC[C@@H]1N(Cc2ccco2)CCC[C@]12CCC(=O)N2C`, for which the INHIBITION was 53.46%.
With `CC(C)(C)CC(=O)NC[C@H]1OC[C@@H](NCc2ccccn2)[C@@H]1O` the figure was 16.43%; with `O=C1CC(c2ccc(CO)o2)c2cnn(Cc3ccco3)c2N1` (stereo not drawn), -1.11%.
Take `CNC(=O)[C@@H](c1ccccc1OC)N1CCC[C@H]1C(=O)N1CCC1`: the INHIBITION was -20.89%.
With `NC(=O)COc1ccc(CN2CCNC(C(=O)NC3CC3)C2)cc1Cl` (stereo not drawn) the figure was 32.69%.
As for `CNc1nc(C)c(C(=O)N2CCC(C(O)Cc3ccccc3)CC2)s1` (stereo not drawn), the INHIBITION stood at 40.88%.
`Clc1ccc2oc(C3CCN(Cc4nc(C5CC5)no4)CC3)nc2c1`: the INHIBITION was 10.11%.
Consider `NC(=O)N1CCCC1COC(=O)c1ccc(F)cc1Br` (stereo not drawn), for which the INHIBITION is 6.47%.
Turning to `O=C(C1CCCC1)N1CC2(CCN(C3COC3)CC2)Cc2ccccc21`, the INHIBITION was -3.1%.
On to `CCCn1nc(C)c(CNC(=O)C2COc3c(cccc3OC)C2)c1C` (stereo not drawn), for which the INHIBITION was 18.57%.
For the molecule `O=C(c1ccccc1F)N1CCOC(c2nc(-c3ncccn3)no2)C1` (stereo not drawn), the INHIBITION was found to be -14.56%.
As to `CN(Cc1ccccc1)CC(O)Cn1cnc2ccc(Br)cc2c1=O` (stereo not drawn), the INHIBITION stood at -12.19%.
For `O=C(Cn1cc(-c2ccccc2)ncc1=O)Nc1ncc[nH]1`, the INHIBITION was -80.35%.
For the molecule `Cc1ccc([C@@H]2CN(C(=O)c3csc(C)n3)C[C@H]2NC(=O)C2CC2)cc1`, the INHIBITION was -67.56%.
For the molecule `CC(C)(C)CN1CCC[C@H]1c1nc(-c2cncnc2N)no1`, the INHIBITION is -10.21%.
On to `CCN1CC2(CC1=O)CN(C(=O)c1cccs1)CCN(C(=O)N(C)C)C2` (stereo not drawn), for which the INHIBITION worked out at -48.39%.
Regarding `CN1C(=O)c2cccc(NC(=O)c3ccc4c(c3)OCCO4)c2C1=O`, the INHIBITION is 27.8%.
In the case of `CC[C@@H]1N(Cc2ccc(F)cc2)CCC[C@]12CCC(=O)N2C`, the INHIBITION is 25.46%.
Consider `O=C(N[C@@H]1CCC[C@@H](N2CCOCC2)[C@@H]1O)c1cc2ccccc2[nH]1`, for which the INHIBITION is 8.26%.

For the origin of these results see ChEMBL document CHEMBL4513216, “Probing the Open Global Health Chemical Diversity Library for Multistage-Active Starting Points for Next-Generation Antimalarials” (ACS Infect Dis, 2020).
